Test [1] in a line: qHTS Assay for Agonists of the Thyroid Stimulating Hormone Receptor. The note with it: HEK293-CNG-TSHR cells, membrane potential dye, cAMP; measured here: parental cells max response. The text has this:
(§1) NIH Chemical Genomics Center [NCGC]
(§2) NIH Molecular Libraries Screening Centers Network [MLSCN]
(§3) PI Name: Dr. Marvin Gershengorn, NIH
(§4) Thyroid Stimulating Hormone Receptor
(§5) TSH is an alpha/beta heterodimeric glycoprotein hormone secreted from the anterior pituitary gland which belongs to the glycoprotein hormone family. The actions of TSH are mediated by a seven-transmembrane receptor, which upon TSH binding couples preferentially to the G-alpha (s) protein (Gs), resulting in activation of adenylate cyclase and increase in cyclic adenosine 3', 5' monophosphate (cAMP). The TSH receptor (THSR) is mainly expressed in thyroid follicular cells and regulates their growth and function. Recombinant TSH is used to activate TSHR in patients with thyroid cancer receiving thyroid hormone suppression therapy and to screen for residual tumor after surgery, but it is expensive and must be administered intramuscularly. An orally active small molecule TSHR agonist would serve as an invaluable research tool for studying TSHR pharmacology and physiology, and would have multiple advantages in therapeutic settings. However, no selective small molecule agonist of the TSH receptor exists, and no small molecule screen for TSHR agonists has ever been reported.
(§6) This cell based assay utilized a cyclic nucleotide gated ion channel (CNG) as a biosensor for cAMP induction by potential TSHR agonists.
(§7) HEK 293 cells stably expressing the TSHR as well as a modified CNG were purchased from BD biosciences. Stimulation of cAMP production causes the CNG to open and subsequent membrane depolarization to occur. A fluorescent membrane potential dye (BD biosciences) was utilized to detect cAMP stimulation in TSHR cells.
(§8) The cells were maintained in DMEM medium (Invitrogen) containing 10 % FBS (Hyclone), 100 units/ml Penicillin, 100 ug/ml Streptomycin (Invitrogen), and 250 ug/ml Geneticin (Invitrogen) and 1 ug/ml Puromycin (Invitrogen) at 37C in 5% CO2. HEK 293 cells expressing CNG but without TSHR (parental cells) were used in concert to control for compounds signaling through endogenous receptors and targets of HEK 293 cells.
(§9) NCGC Assay Protocol Summary:
(§10) High Throughput Screening. Freshly passaged cells (TSHR or parental) were dispensed into 1536-well assay plates at 4 ul/well in DMEM containing phenol red (Invitrogen), 10% FCS (Hyclone), and 100 units/ml Penicillin, 100 ug/ml Streptomycin (Invitrogen) and incubated at 37 C with 5% CO2 for 20 to 36 hrs before the robotic screening. The screen was initiated by addition of 4 ul/well membrane potential dye containing 100 uM RO 20-1724 (Sigma Aldrich), followed by 60 min incubation at room temperature to allow for dye equilibration across the cell membrane. 23 nl/well compound or control was then added to the assay plates, which were incubated for additional 30 min before reading a Envision fluorescence plate reader (Perkin Elmer) in bottom-read mode for fluorescence intensity (emission at 590 nm).
(§11) Keywords: Thyroid-stimulating hormone TSH, TSHR, TSHR agonist, quantitative high throughput screening, qHTS, HTS, probe identification, CNG, cAMP, cyclic nucleotide gated ion channel PubChem
In general terms: Quantitative high-throughput screening tests each substance at several concentrations.

The target in test [2] is Thyrotropin receptor (Homo sapiens) (UniProt P16473). The description is as above. The note with it: HEK293-CNG-TSHR cells (CNG channel as cAMP sensor), membrane potential dye, cAMP; series mostly up to 57.1 µM.
Text: as §1, §2, §3, §4, §5, §6, §7, §8, §9, §10, §11

Our source for the activation and Potency values is PubChem BioAssay AID926 (National Center for Advancing Translational Sciences (NCATS), 2007).

Screen size: about 73,000 compounds; about 350 (0.48%) were called active. Another 17% or so got no clear call; they are omitted. Calls come from the whole dose curve; as a rule, active = well fitted activation curve with a large enough effect in the main read-out, with a control signal flat (not every such curve was filed as active); inconclusive = small, poorly fitted or top-dose-only effect, or a change in a side signal; inactive = no such curve, though single readings can be large or run the other way; reference of the percent scale not stated here. For the sample, actives were picked, then their nearest neighbours and some compounds at random.
Potency is the fitted concentration of half-maximal effect.

Thyrotropin receptor (Homo sapiens), sequence (P16473 whole entry, looked up): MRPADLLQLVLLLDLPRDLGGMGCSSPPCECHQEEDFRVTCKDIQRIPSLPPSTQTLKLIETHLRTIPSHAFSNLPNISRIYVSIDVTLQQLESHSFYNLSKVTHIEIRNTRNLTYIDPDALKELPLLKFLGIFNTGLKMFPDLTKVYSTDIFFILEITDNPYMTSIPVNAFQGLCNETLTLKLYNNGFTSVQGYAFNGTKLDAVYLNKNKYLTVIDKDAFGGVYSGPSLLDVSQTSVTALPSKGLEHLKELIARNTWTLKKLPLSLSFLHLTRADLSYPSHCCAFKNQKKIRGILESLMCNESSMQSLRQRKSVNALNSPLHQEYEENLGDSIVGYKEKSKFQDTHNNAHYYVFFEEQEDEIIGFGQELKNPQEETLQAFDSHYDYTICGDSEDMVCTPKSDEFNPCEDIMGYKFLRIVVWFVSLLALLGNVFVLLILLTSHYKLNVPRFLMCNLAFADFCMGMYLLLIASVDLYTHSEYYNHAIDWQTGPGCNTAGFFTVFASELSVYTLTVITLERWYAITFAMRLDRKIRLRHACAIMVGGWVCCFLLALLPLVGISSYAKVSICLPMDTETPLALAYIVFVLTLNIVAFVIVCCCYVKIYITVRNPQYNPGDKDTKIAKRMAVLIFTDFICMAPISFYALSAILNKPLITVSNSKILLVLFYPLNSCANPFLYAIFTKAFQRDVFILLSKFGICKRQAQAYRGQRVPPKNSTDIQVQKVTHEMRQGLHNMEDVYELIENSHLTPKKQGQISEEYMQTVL

For `CO/N=C\[C@@H](C)[C@H](OCc1ccccc1)C(C)C`, the activation in test [1] was -0.643%; in test [2], 16.8% [at 11.4 µM] (inactive).
For `COCCCNC(=O)COc1cc(C)c(Cl)c(C)c1`, in test [1], the activation was determined as 3.68%. Also, the Potency result in test [2] was “inactive”.
As to `CC(=O)OCC1OC(C#CCCCc2ccccc2)C=CC1OC(C)=O` (stereo not drawn), the activation in test [1] was -0.905%; in test [2], 0.607% [at 11.4 µM] (inactive).
Take `Cc1ccc2nc(-c3ccccc3)cc(C(=O)O)c2c1`: in test [1], the activation is -5.12%. For the same molecule, in test [2], the Potency entry is “inactive”.
For `COC(=O)[C@@]1(C)C=C[C@@H](Cc2ccccc2)N1C(C)=O` the same measures were 15.2% and “inactive”.
As to `O=C(COC(=O)C12CC3CC(CC(C3)C1)C2)NCc1ccco1`, the activation in test [1] came to -8.57%. Moreover, in test [2], the Potency was 0.794 µM (active).
On to `COc1ccc(COC(=O)N/N=C2/C[C@@H](O)[C@@H](O)[C@@H]3[C@@H]4C(=O)N([C@@H](C)c5ccccc5)C(=O)[C@H]4CC[C@@H]23)cc1`, for which the activation in test [1] is -0.62%; in test [2] it was 0.427% [at 11.4 µM] (inactive).
For the molecule `CCOc1ccccc1Oc1cn[nH]c1-c1ccc(OC)cc1O`, the activation in test [1] stood at 7.48%. The Potency entry in test [2] was “inactive”.
As to `Cc1noc(C)c1-c1nc(Nc2ccccc2)c2ccccc2n1`, the activation in test [1] stood at -3.31%. In addition, the Potency result in test [2] was “inactive”.
For `Cc1ccc2oc(=O)c3cnn(CC(=O)N4CCN(c5ccccn5)CC4)c3c2c1`, in that order: 4.94% and “inactive”.
Turning to `Cc1cccc(Br)c1`, the activation in test [1] is 15%. For the same molecule, the Potency entry in test [2] is “inactive”.
In the case of `COC(=O)[C@@]1(Cc2ccc(F)cc2)[C@@H]2[C@@H](CC(=O)[C@H]2CC(=O)C(=O)N2CCCC2)CN1C(=O)c1ccccc1`, in test [1], the activation turned out to be 18.8%. For the same molecule, the Potency result in test [2] was “inactive”.
With `CC(C)(C)[Si](OCC[C@@H]1C[C@@]1(C)[C@@H](NP(=O)(c1ccccc1)c1ccccc1)c1ccccc1)(c1ccccc1)c1ccccc1`, the activation in test [1] turned out to be 13.3%. Also, in test [2], the Potency entry is “inactive”.
For `CC1CN(c2cc(=O)n(Cc3ccc(F)cc3)c(=O)[nH]2)CC(C)O1` (stereo not drawn), in that order: 3.44% and “inactive”.
Take `CCCC[C@@H]1C[C@H]1C(NC(=O)c1ccc(-c2ccccc2)cc1)c1ccc(-c2ccccc2)cc1` (stereo partly drawn): the activation in test [1] was 1.42%. In addition, in test [2], the Potency result is “inactive”.
For `COC(=O)c1cn(-c2ccccc2)nc1-c1cccnc1`, in that order: 9.42% and “inactive”.
On to `Oc1ccc(Cl)cc1/C=N/c1nc2ccccc2[nH]1`, for which the activation is 6.32% in test [1] and 0.206% [at 11.4 µM] (inactive) in test [2].
Take `CCOC(=O)N/N=C1/C[C@@H](O)[C@@H](O)[C@@H]2[C@@H]3C(=O)N(CC)C(=O)[C@H]3CC[C@H]12`: the activation is 2.56% in test [1] and 5.56% [at 11.4 µM] (inactive) in test [2].
For the molecule `CCOC(=O)c1cccc(NC(=O)C2CCCN(S(=O)(=O)c3cnc[nH]3)C2)c1` (stereo not drawn), the activation in test [1] is 5.88%. Besides, the Potency result in test [2] was “inactive”.
As for `CC(C)CO/N=C1/C[C@@H](O)[C@@H](O)[C@@H]2[C@@H]3C(=O)N(C[C@@H]4CCCO4)C(=O)[C@H]3CC[C@@H]12`, the activation in test [1] is 4.27%; in test [2], -4.09% [at 11.4 µM] (inactive).
Turning to `O=C1OCCC=C1[C@@H](O)CCc1ccccc1`, the activation in test [1] is -4.2%; in test [2], 5.01% [at 11.4 µM] (inactive).
With `CCc1c(C)sc(NC(=O)OC)c1C(=O)N1CCOCC1`, in test [1], the activation is -1.6%. Besides, in test [2], the Potency entry is “inactive”.
For the molecule `Cc1cccc(C(=O)O)c1[N+](=O)[O-]`, the activation in test [1] was found to be 15%. In addition, the Potency result in test [2] was “inactive”.
For the molecule `COc1ccc2oc(=O)c(C(=O)N3CCCc4ccccc43)cc2c1`, in test [1], the activation is -9.12%. Further, in test [2], the Potency entry is “inactive”.
For the molecule `O=C(O)CS(=O)c1ccc2c3c(cccc13)C(=O)c1ccccc1-2` (stereo not drawn), the activation in test [1] was -9.79%; in test [2], -5.26% [at 11.4 µM] (inactive).
With `c1ccc2c(Nc3ccncc3)nc(-c3ccc4c(c3)OCO4)nc2c1`, the activation in test [1] was -4.18%. In addition, the Potency entry in test [2] was “inactive”.
On to `C=C(C)COc1ccc(-c2n[nH]c(C)c2-c2ccccc2OC)c(O)c1`, for which the activation in test [1] amounted to 8.35%. Moreover, the Potency in test [2] is 31.6 µM (active).
For `Cc1ccc(CCn2c3c(c4ccccc42)CN(C)CC3)cn1`, in that order: 19.4% and “inactive”.
`CCNCCCNCCCNCCCNCC`: in test [1], the activation came to -2.31%. Further, the Potency entry in test [2] was “inactive”.
For `O=C(c1ccccc1)c1ccc2nc(N3CCCCC3)c3nncn3c2c1`, in that order: 3.47% and “inactive”.
For the molecule `COc1ccccc1CN1CC2(CCN(S(=O)(=O)c3ccccc3)CC2)C1`, the activation in test [1] was 7.71%. For the same molecule, the Potency result in test [2] was “inactive”.
In the case of `CC(c1ccccc1)n1c(NCCCn2ccnc2)nc2c1c(=O)[nH]c(=O)n2C` (stereo not drawn), the activation in test [1] came out at 2.43%. For the same molecule, the Potency entry in test [2] is “inactive”.
For `Cc1cc(NS(=O)(=O)c2ccccc2)no1` the same measures were 1.38% and “inactive”.
With `COC(=O)[C@@H]1CC[C@H](C)[C@@H](c2ccc(C)cc2)N1C(=O)c1ccc(/C=N\OC[C@@H](O)COCc2ccco2)cc1`, the activation in test [1] was 44.4%; in test [2], 16.9% [at 11.4 µM] (inactive).
As for `O=C1OC(NC(=O)c2ccccc2)C(N2CCOCC2)=C1Cl` (stereo not drawn), in test [1], the activation was 4.11%. Besides, in test [2], the Potency entry was “inactive”.
`CN1CCc2nc(-c3ccccc3)c(-c3ccccc3)cc2C1`: the activation in test [1] was 0.173%; in test [2], 2% [at 11.4 µM] (inactive).
As for `O=c1c(-c2ccc(F)c(F)c2)nc2cncnc2n1-c1ccccc1`, in test [1], the activation worked out at 19.9%. Further, the Potency result in test [2] is “inactive”.
For the molecule `CC(C)[C@@H](OCc1ccccc1)[C@H](C)/C=N\OC[C@@H](C)[C@H](OCc1ccccc1)C(C)C`, the activation in test [1] is 2.03%; in test [2], 1.85% [at 11.4 µM] (inactive).
Regarding `COc1ccc(-c2nnc(SC(=O)N3c4ccccc4Sc4ccccc43)o2)cc1`, the activation in test [1] was -13.7%; in test [2] it was -19.2% [at 11.4 µM] (inactive).
